# High-throughput results (PubChem)
# HCMV antiviral = human cytomegalovirus inhibition; HFF cells, HCMV-luciferase reporter, 72 h; active compounds read low; AID 1259415; 410,000 tested, 4.5% active; activity change, negative = inhibition, % at 57.5 µM; in the data active means activity change below about -60%; inconclusive means no clear call, values can overlap the other calls; inactive means above about -39%; further: on the % scale 0 is the no-effect control and ±100 the full control effect
#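 Luciferase read-out from HCMV-luciferase-infected HFFs (MOI 1 PFU/cell) 72 h post infection at 37C; compounds added after 16 h cell attachment; activity normalized between buffer-only basal and Salinomycin (10uM) inhibitor controls.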
# HCV inhibitor = inhibitors of hepatitis C virus infection | Potency, µM (highest dose often 41.8 µM), for inactives: top-dose activity change, negative = inhibition, actives largely listed as inhibitors | 340,000 tested, 3.4% active | Huh7.5.1 HCVcc-Cre infection, luciferase reporter, 44 h; further: potency means the concentration at half of the fitted maximal effect; on the % scale 0 is the no-effect control and ±100 the full control effect
#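 Infectious HCV cell culture screen: compound-treated cells (1,000/well, pre-plated 4 h) are infected with HCVcc-Cre at roughly 0.5 moi and grown 44 h. Infection is quantified by luciferase signal after 15 min substrate incubation at room temperature.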
# VACV mCherry inh = inhibitors of vaccinia virus infection (mCherry reporter signal). 310,000 tested, 0.63% active. Vaccinia virus mCherry reporter infection, fluorescence. AID 720579. Potency, µM (highest dose often 36.5 µM), inactives show at the highest dose activity change, negative = inhibition, usual class: inhibitors; calls by dose curve; tested in A549 cells; further: potency means the concentration at half of the fitted maximal effect; on the % scale 0 is the no-effect control and ±100 the full control effect; nearly all actives have a fitted effect of over 35% in size
# Vaccinia Venus = inhibitors of vaccinia virus (Venus reporter); Vaccinia virus Venus reporter expression, fluorescence; AID 720580; 330,000 tested, 0.46% active; Potency, µM (titrated, usually from 36.5 µM), for the others: top-dose activity change, negative = inhibition, most hits filed as inhibitors; calls by dose curve; tested in A549 cells; further: potency means the concentration at half of the fitted maximal effect; on the % scale 0 is the no-effect control and ±100 the full control effect; nearly all actives have a fitted effect of over 30% in size
# FMDV antiviral = foot and mouth disease virus antiviral activity; AID 1159524; 410,000 tested, 1.2% active; FMDV antiviral cell-based qHTS; Potency, µM (series often up to 57.9 µM), inactives show at the top dose activity change, negative = inhibition, hits mostly inhibitors; calls by dose curve; tested in HEK293T cells; further: read-out not given here; potency means the concentration at half of the fitted maximal effect; on the % scale 0 is the no-effect control and ±100 the full control effect; nearly all actives have a fitted effect of over 45% in size
# HCV inh confirm = HCV inhibition, cherry-pick confirmation | shares compounds with HCV inhibitor | 640 tested, 78% active | AID 720575 | HCVcc-Cre infectious virus cell assay, luciferase, inhibition | Potency, µM (titrated, usually from 41.8 µM), without a hit: top-dose activity, negative = inhibition, hits mostly inhibitors; further: potency means the concentration at half of the fitted maximal effect; nearly all actives have a fitted effect of over 80% in size
# HCV cytotox = counter-screen for HCV inhibitors: host cell cytotoxicity; shares compounds with HCV inhibitor; HCV host cell line cytotoxicity counterscreen; Potency, µM (doses to about 41.8 µM), for the others: top-dose activity change, negative = cytotoxicity, hits mostly inhibitors; 640 tested, 22% active; AID 720576;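 further: potency means the concentration at half of the fitted maximal effect; 44 h compound exposure; on the % scale 0 is the no-effect control and ±100 the full control effect; nearly all actives have a fitted effect of over 55% in size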
# * = called active by the depositor; i = inactive; u = inconclusive; x = not tested or not shown; [ ] = another dose, or the depositor's remark. A selection: hits, their analogues and other compounds. The true share with any hit is near 7.3%. Unless noted, the call rests on the fitted dose curve; in most records, active means well fitted curve in the direction sought with a large enough effect; inconclusive means small, poorly fitted or top-dose-only effect, or another doubt; inactive means no such curve, though single readings can be large; an effect the other way counts as inactive or inconclusive.
SMILES,HCMV antiviral,HCV inhibitor,VACV mCherry inh,Vaccinia Venus,FMDV antiviral,HCV inh confirm,HCV cytotox
COCCCn1c(SCc2ccccc2)nc2cc(OC)c(OC)cc2c1=N,41.9,u,x,x,-15.9%,14.1µM*,58.4%
Cc1cc(=O)[nH]c(SCC(=O)Nc2ccc(F)cc2)c1C#N,-8.8,18.3%,-2.1%,-17.9%,-29.6%,x,x
O=C(NCC1CCCO1)c1cc2c([nH]c3ccccc32)c(-c2cccc(Br)c2)n1 (configuration not stated),-72.3*,2µM*,u,u,u,14.1µM*,37.2%
CCCNC(=O)c1onc(CSc2ccc(F)c(F)c2)c1C(=O)NCCC,34.5,u,-1.6%,-14.6%,-27.8%,x,x
COC(=O)C1=C(C)N(Cc2ccccc2)C(=S)N[C@H]1c1cccc(C(F)(F)F)c1,16.0,u,u,u,16.0%,x,x
COC(=O)/C(C#N)=C\c1c(OC)[nH]c2ccccc12,u,3.98µM*,x,x,-12.4%,11.2µM*,23.0%
CCCCCCCCCCCCC/C=C/[C@@H](O)[C@H](CO)NCCCCCCCC,x,x,-11.6%[3.33 µM],-11.6%[3.33 µM],11.8%[6.7 µM],x,x
C=CCc1ccc(OCCOc2cccc3ccc(C)nc23)c(OC)c1,117.6,8.91µM*,x,x,-9.8%,12.5µM*,23.7%
Cc1cc(C)cc(NC(=O)c2nnn(Cc3cc(C)ccc3C)c2N)c1,x,u,-19.2%,-17.1%,u,11.2µM*,23.4%
Cc1cc(NCc2ccccc2)n2ncc(-c3ccccc3)c2n1,11.1,u,12.1%,8.8%,6.8%,x,x
CCOC(=O)N1CCC(NC(=O)CCc2c(C)nc3c(c(C)nn3C(C)(C)C)c2C)CC1,-73.0*,5.62µM*,x,x,u,12.5µM*,u
CCOc1ccc(C(=O)C(CCC(CN(C)C)C(=O)c2ccc(OCC)cc2)CN(C)C)cc1 (configuration not stated),-98.9*,3.16µM*,x,x,15.8µM*,7.91µM*,7.91µM*
Cc1cc(SC(C)C(=O)Nc2c(C)n(C)n(-c3ccccc3)c2=O)nc2ccccc12 (configuration not stated),11.6,-12.4%,-23.8%[1.46 µM],u,-1.7%,x,x
O=C(Nc1ccc(F)cc1)c1oc2ccccc2c1NC(=O)C1CCCCC1,-10.2,x,-4.8%,-5.2%,-18.8%,x,x
CC(C)(C)C1C/C(=C/c2ccccn2)C(=O)/C(=C/c2ccccn2)C1 (configuration not stated),x,0.891µM*,u,u,3.55µM*,0.995µM*,1.41µM*
COCCn1c(=O)c(-c2ccc(Cl)cc2)nc2cnc(Nc3ccccc3)nc21,x,x,x,x,-16.6%,x,x
CC(NC(=O)Cn1ncc2c3ccccc3n(Cc3ccc(F)cc3)c2c1=O)c1ccccc1 (configuration not stated),-7.8,x,-18.0%,-20.4%,-1.3%,x,x
CCOC(=O)C1=C(CC)Nc2ccccc2N=C1NC(=O)c1oc2ccccc2c1C,68.8,u,-16.3%,-5.8%,-25.9%,12.5µM*,1.8%
CCCCCn1c(=O)[nH]c2cc(C(=O)NCCCN3CCC(C)CC3)ccc2c1=O,13.9,4.47µM*,x,x,-14.4%,15.8µM*,38.9%
O=C(COC(=O)c1ccc(Br)cc1)NC(=O)NCc1ccccc1,-1.1,21.8%,x,x,-8.5%,x,x
CCOCCc1nn2c(=O)cc(COC(=O)c3ccccc3OC)nc2s1,-1.4,x,-12.0%,-4.9%,-9.9%,x,x
C=C(C)Cc1c(C)c(C#N)c2nc3ccccc3n2c1N1CCCCC1,u,u,x,x,-12.6%,14.1µM*,43.4%
Nc1nonc1-n1nnc(C(=O)N/N=C/c2ccccc2Br)c1CN1CCCC1,7.1,-6.3%,i,-4.5%,-19.7%,x,x
N#Cc1ccc(CN2CCC3(CC2)CCN(C(=O)c2csnn2)CC3)cc1,x,x,x,x,-12.5%,x,x
N=c1scc(-c2ccccc2)n1/N=C/c1ccco1,7.5,u,-2.2%,-12.2%,33.4%,25µM*,-29.6%
SMILES,HCMV antiviral,HCV inhibitor,VACV mCherry inh,Vaccinia Venus,FMDV antiviral,HCV inh confirm,HCV cytotox
CCCCCNC(=O)c1cn(CC)c2cc(N3CCN(C)CC3)c(F)cc2c1=O,5.6,u,u,u,-5.1%,14.1µM*,-28.2%
COc1ccc(N/N=C(/N=Nc2nc(C)cc(=O)[nH]2)c2ccccc2)cc1,-88.8*,4.47µM*,-9.7%[1.46 µM],-18.1%,-7.6%,7.91µM*,11.2µM*
CCOC(=O)c1cc2n(c1/N=C/N(C)C)-c1ccccc1C2=O,31.1,u,-18.2%,5.5%,x,u,34.9%
CCc1nn2cc(C(=O)c3ccccc3O)cnc2c1-c1ccc(F)cc1,26.9,u,-12.6%,-13.0%,0.0%,11.2µM*,-10.0%
CC(=O)CCSc1nnc(-c2cccc(S(=O)(=O)N3CCOCC3)c2)o1,-4.5,2.4%,-9.4%,-7.8%,-2.7%,x,x
CC(C)CNC(=S)N(CCN(C)C)Cc1cc2cc3c(cc2[nH]c1=O)OCO3,48.1,4.47µM*,-0.6%,-21.6%,-15.7%,0.5%,16.6%
CCOc1ncccc1C(=O)Nc1cc(S(=O)(=O)N2CCCCCC2)ccc1OC,-6.3,25.9%,i,-19.8%,-13.5%,x,x
CCOC(=O)c1c(NC(=O)CSc2c[nH]c3ccccc23)sc2c1CCC2,57.8,u,u,-27.3%,-6.0%,x,x
FCCCOc1ccc(-c2nccc(-c3ccc(F)cc3)n2)cc1,1.1,u,x,-16.7%,-12.8%,u,14.9%
CCOc1ccccc1CNC(=O)c1ccc(Sc2ccc(Cl)cc2)c(NC(C)=O)c1,-22.3,u,-1.1%,-13.3%,-14.4%,12.5µM*,18.3%
Cc1ccc(NC(=O)NCc2ccc3c(c2)CCN3C(=O)c2ccccc2)c(Cl)c1,-30.7,x,u,u,u,x,x
COc1ccc(Br)cc1/C=C/C(=O)Nc1ccc(C)cc1,68.3,u,u,-28.7%,-6.7%,7.05µM*,7.7%
CC(C(=O)c1ccccc1)[n+]1ccc(Cl)c2ccc(Cl)cc21 (configuration not stated),x,x,30.2%,-5.9%,x,x,x
CCc1ccc(S(=O)(=O)NCc2csc(C)n2)cc1,-19.4,12.3%,i,-16.0%,6.7%,x,x
COc1cc(-c2nnc(SCC(=O)N(C)C3CCCCC3)o2)cc(OC)c1OC,-8.5,x,-17.1%,-0.7%,0.0%,x,x
CCCc1ccc(C2C3=C(CC(C)(C)CC3=O)NC3=C2C(=O)c2ccccc23)cc1 (configuration not stated),u,2.24µM*,-25.6%,u,-8.3%,11.2µM*,u
Cc1cc(NC(=S)N(CCN2CCCCC2)Cc2ccco2)ccc1Cl,u,8.91µM*,-22.8%,-20.3%,2.6%,25µM*,-13.5%
COc1cc2c(NC3CCN(C)CC3)nc(N3CCCN(C)CC3)nc2cc1OCC1CCCNC1 (configuration not stated),x,x,-15.4%,-28.0%,x,x,x
